Shown are actives, neighbours in structure and some others; about 4.8% of the full set was active somewhere.
DAX1 inh-1: inhibits human nuclear receptor DAX1; inhibition, % at 6.75 µM; HEK293 Gal4-DAX1 luciferase reporter, luminescence; 340,000 compounds, 0.99% hits; P51843;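 active means inhibition above the mean over all tested compounds plus 3 SD, cut at about 4.2% in these data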;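 further: inhibition shows as a rise in luminescence from relieved DAX1 repression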
Target sequence (P51843 207-470 limits assumed): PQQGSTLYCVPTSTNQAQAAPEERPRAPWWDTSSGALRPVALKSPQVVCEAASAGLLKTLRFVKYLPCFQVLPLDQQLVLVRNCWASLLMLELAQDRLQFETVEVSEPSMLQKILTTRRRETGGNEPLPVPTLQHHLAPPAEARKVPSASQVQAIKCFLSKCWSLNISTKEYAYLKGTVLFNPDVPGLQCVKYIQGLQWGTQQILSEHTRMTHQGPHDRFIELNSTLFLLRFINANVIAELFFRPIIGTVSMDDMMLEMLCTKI
hgDAF12 agonist: agonists of H. glycines DAF-12 nuclear receptor; activation, % at 6.8 µM; HEK293 GAL4-hgDAF12 UAS-luciferase reporter, agonist luminescence; normalized to butyrate control; 370,000 compounds, 1.8% hits;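 active means activation above a cutoff set at the mean of all screened compounds plus 3 SD, cut at about 10% in these data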
ssDAF12 agonist: activates DAF-12 receptor from parasite S. stercoralis; HEK293 ssDAF-12/GRIP1 lit1-tk-luc reporter, luminescence; % of 3 µM dafachronic acid response; activation, % at 6.8 µM; 370,000 compounds, 1% hits;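 active means activation above the mean over all tested compounds plus 3 SD, cut at about 0.9% in these data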
SMARCA2 activ: SMARCA2 function activation, primary screen; MG213 cells, MMTV-luciferase reporter, dexamethasone, overnight; activation, % at 9.1 µM; 370,000 compounds, 1% hits; AID 652017; in the data active means activation above about 7.8%
DAX1 inh-2: DAX1 (NR0B1) inhibition, primary screen | inhibition, % at 6.8 µM | HEK293T StAR-luciferase reporter, SF-1/DAX-1 repression relief | 370,000 compounds, 1.1% hits;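 active means inhibition above the mean over all tested compounds plus 3 SD, cut at about 3.6% in these data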;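 further: higher inhibition means more luminescence from relief of DAX-1 repression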
hcDAF-12 act: activators of H. contortus DAF-12 nuclear receptor; 370,000 compounds, 1.4% hits; activation, % at 6.8 µM; HEK293 hcDAF-12 lit1-tk-luc reporter, luminescence; 0% DMSO, 100% Δ7-dafachronic acid; AID 652067;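 active means activation above the mean of all tested compounds plus 3 SD, cut at about 5.5% in these data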
DAX1 inh confirm: NR0B1 (human) inhibition, confirmation; inhibition, % at 6.8 µM; HEK293T StAR-promoter luciferase reporter, SF-1/DAX-1 repression; 2,400 compounds, 87% hits; shares compounds with DAX1 inh-2;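 active means inhibition above the average of every tested compound plus 3 SD, cut at about 3.8% in these data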;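 further: active compounds raise luminescence by relieving repression of the StAR reporter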
SF1 mutant ctr: nonselective inhibitor or artifact in SF-1 mutant DAX1 counter-screen; shares compounds with DAX1 inh-2; HEK293 StAR-luciferase, SF-1 AF2 mutant, luminescence; inhibition, % at 6.8 µM; 2,400 compounds, 78% hits;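 active means inhibition above the mean of all tested compounds plus 3 SD, cut at about 3% in these data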
Each line names hits and unclear results; the compound was inactive in the other large screens (follow-up assays come after a bar, where shown).

CC(=O)c1ccc(OCc2cc(C(=O)N3CCN4CCCC4C3)no2)cc1 (centres undefined)	none
O=C(Nc1ccc(F)cc1)Nc1ccc2c(c1)CCC2	DAX1 inh-2 5.2 | DAX1 inh confirm 4.2 | SF1 mutant ctr 3.1
Cc1cnc(NC(=O)CCc2ccccc2)s1	none
O=C(Nc1cccc(C(=O)O)c1)Nc1ccc2c(c1)OCO2	DAX1 inh-2 6.8 | DAX1 inh confirm 6.3 | SF1 mutant ctr 5.5
N#CC1=C(O)CCCn2c1nc1ccccc1c2=O	none
Cc1nc2ccc(NC(=O)c3ccc(Br)o3)cc2s1	DAX1 inh-2 6.2 | DAX1 inh confirm 14 | SF1 mutant ctr 7.6
O=C(Nc1ccc2oc(-c3ccccc3Cl)nc2c1)c1ncn[nH]1	DAX1 inh-2 6.7, hcDAF-12 act 5.8 | DAX1 inh confirm 14 | SF1 mutant ctr 7.9
O=C(Nc1ccc2ccccc2c1)c1cnccn1	hgDAF12 agonist 11, DAX1 inh-2 5.5, hcDAF-12 act 6.4 | DAX1 inh confirm 14 | SF1 mutant ctr 7.9
COc1ccc(-n2c(SCC(=O)Nc3ccc(S(=O)(=O)Nc4nccs4)cc3)nnc2-c2ccccc2)cc1	none (no result: DAX1 inh-1)
CC(=O)Nc1nc(-c2ccc(-c3ccccc3)cc2)cs1	DAX1 inh-2 4.5 | DAX1 inh confirm 5.9 | SF1 mutant ctr 4.5
CCOC(=O)[C@@]12CN(C(=O)OC(C)(C)C)CC=C1N(Cc1ccc(OC)cc1)C(=O)[C@H]2CC(=O)NCc1cccs1	none (no result: DAX1 inh-1)
O=C(O)c1cccnc1Sc1ccccc1	none
CN(C(=O)c1cc(COc2c(F)cccc2F)on1)C1CCOC1 (centres undefined)	DAX1 inh-2 5.1 | DAX1 inh confirm inactive | SF1 mutant ctr inactive
O=C(Nc1ccc2ccccc2c1)c1cccnc1	DAX1 inh-2 4.7 | DAX1 inh confirm 11 | SF1 mutant ctr 7.7
CCCCC[C@H](C)N1C[C@H](COCc2ccccc2)Oc2cc(N3CCC[C@@H]3COC)ccc2S1(=O)=O	DAX1 inh-2 5.4 (no result: DAX1 inh-1) | DAX1 inh confirm inactive | SF1 mutant ctr inactive
COc1cccc(-c2nc3ccc(C(=O)N4CCCC(O)C4)cc3o2)c1 (centres undefined)	DAX1 inh-2 5.3 | DAX1 inh confirm 7.4 | SF1 mutant ctr 7.4
Nc1ccc(-c2nc3cc(N)ccc3s2)cc1	hgDAF12 agonist 21, ssDAF12 agonist 1.0, DAX1 inh-2 4.8, hcDAF-12 act 6.5 | DAX1 inh confirm 11 | SF1 mutant ctr 4.2
O=C(NCCc1ccccn1)c1ccc2nc(Cc3ccccc3F)oc2c1	DAX1 inh-2 7.0 | DAX1 inh confirm 6.9 | SF1 mutant ctr 5.2
CCOC(=O)c1sc(NC(=O)CN2CCCC2)c(C(=O)OCC)c1C	none
CCc1cccc(NC(=O)CCc2nc(-c3cccs3)no2)c1	none
CC(=O)Nc1ccc2ccccc2c1	none (no result: hgDAF12 agonist, ssDAF12 agonist, SMARCA2 activ, DAX1 inh-2, hcDAF-12 act)
O=C(O)c1ccc(N/N=C/c2ccc(-c3ccc(Cl)cc3Cl)o2)cc1	DAX1 inh-2 5.1 | DAX1 inh confirm 15 | SF1 mutant ctr 5.6
CC(C)C(=O)Nc1cccc(COc2ccc(CN(Cc3ccccc3)C(=O)OC(C)(C)C)cc2)c1	none
CCN(C(=O)COC(=O)c1cc2c(s1)CCCC2)c1c(N)n(Cc2ccccc2)c(=O)[nH]c1=O	none
O=C(O)C(Cc1ccccc1)N1C(=O)c2ccccc2C1=O (centres undefined)	none
CCN1CCc2c(sc(NC(=O)c3ccc(S(=O)(=O)N4CC(C)OC(C)C4)cc3)c2C(N)=O)C1 (centres undefined)	DAX1 inh-2 4.8 | DAX1 inh confirm inactive | SF1 mutant ctr 3.7
O=C(Nc1ccc2c(c1)CCC2)Nc1ccc(F)cc1F	hgDAF12 agonist 11, DAX1 inh-2 5.5 | DAX1 inh confirm 9.9 | SF1 mutant ctr 6.9
CC1Cc2cc(C(=O)O)ccc2O1 (centres undefined)	none
Cc1ccc2nc(-c3ccccc3)c(Cc3ccccc3C(F)(F)F)n2c1	DAX1 inh-2 4.7 (no result: DAX1 inh-1) | DAX1 inh confirm 3.8 | SF1 mutant ctr 3.8
CS(=O)(=O)c1ccc(C(=O)NC2CCOC2=O)cc1 (centres undefined)	none
CC(=O)c1c(C)[nH]c(C(=O)Nc2ccc(C)c(C)c2)c1C	DAX1 inh-2 4.6 | DAX1 inh confirm 10 | SF1 mutant ctr 7.4
O=C(NC(=S)Nc1ccc(O)cc1)C1CCCC1	none
CCc1nc2ccc(C(=O)Nc3ccc4c(c3)OCC(=O)N4)cn2c1N(C)Cc1nccn1C	none (no result: DAX1 inh-1)
O=C(CN1C(=O)S/C(=C\c2ccccc2)C1=O)NCCCn1ccnc1	none
CCN(CC(=O)Nc1c(F)cccc1F)C(=O)c1ccccc1F	none
S=C(NCCc1ccccc1)Nc1ncccn1	DAX1 inh-2 5.5 | DAX1 inh confirm 3.9 | SF1 mutant ctr inactive
N#C/C(=C\c1ccncc1)c1nc2ccccc2o1	none (no result: DAX1 inh-1)
O=C(C1CCCO1)N1CCN(C(=S)Nc2cc(F)cc(F)c2)CC1 (centres undefined)	none
CC(C)(C)c1ccc(-c2nnc(SCC(=O)NCC3CCCO3)n2N)cc1 (centres undefined)	DAX1 inh-2 6.5 | DAX1 inh confirm inactive | SF1 mutant ctr inactive
Cc1ccc(-n2ncc3c(N4CCCC(C)C4)ncnc32)c(C)c1 (centres undefined)	hgDAF12 agonist 11, DAX1 inh-2 4.8 | DAX1 inh confirm 7.2 | SF1 mutant ctr 5.5
Cc1ccc([C@H]2C[C@@H](n3cc(-c4ccc(F)cc4)nn3)[C@H](O)CN2C(=O)c2cccs2)cc1	none
Nc1c(C(=O)Nc2ccc3c(c2)OCCO3)nnn1Cc1ccc(Cl)cc1	hgDAF12 agonist 12, DAX1 inh-2 8.7 | DAX1 inh confirm 7.7 | SF1 mutant ctr 5.2
CCN(c1ccccc1C)S(=O)(=O)c1nnc(NC(=O)c2ccco2)s1	DAX1 inh-2 4.8 | DAX1 inh confirm inactive | SF1 mutant ctr inactive
